Experimental data reported in PubChem BioAssay AID1159580 (chemical genetic matrix, 2015).
Out of some 5,500 compounds screened, about 2,000 (36%) were called active. Another 18% or so got no clear call; they are omitted. Rule as the data show it: active = normalized growth mostly below about 0.91 (no sharp cut-off); inconclusive = no clear call, values can overlap the other calls; inactive = mostly above about 0.92. The list shows a part of the results.

Experiment: chemical genetic growth profiling, strain panel (AID 1159580);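 also: tested at 20 µM; growth read once vehicle control cultures reached saturation at 30 °C; 1 = growth at the plate median or of vehicle wells; lower values mean less growth of the strain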
Settings: S. cerevisiae deletion strains, growth OD

Measured: normalized growth

COCC1=C(C(=O)OC(C)OC(=O)OC(C)C)N2C(=O)[C@@H](NC(=O)/C(=N\OC)c3csc(N)n3)[C@H]2SC1 (stereo not given in full)
inactive: locus YAL021C, strain ccr4, stronger effect = lower value 0.98 | locus YAL026C, strain drs2, stronger effect = lower value 0.967 | locus YAL030W, strain snc1, stronger effect = lower value 0.982 | locus YBL061C, strain skt5, stronger effect = lower value 0.968 | locus YBR009C, strain hhf1, stronger effect = lower value 0.96 | locus YBR023C, strain chs3, stronger effect = lower value 0.982 | locus YBR171W, strain sec66, stronger effect = lower value 0.968 | locus YBR231C, strain swc5, stronger effect = lower value 0.967 | locus YBR279W, strain paf1, stronger effect = lower value 0.98 | locus YCL011C, strain gbp2, stronger effect = lower value 0.973 | locus YCL016C, strain dcc1, stronger effect = lower value 0.982 | locus YCL061C, strain MRC1, stronger effect = lower value 0.981 | locus YCL069W, strain vba3, stronger effect = lower value 0.976 | locus YCR088W, strain abp1, stronger effect = lower value 0.97 | locus YDL005C, strain med2, stronger effect = lower value 0.966 | locus YDL040C, strain nat1, stronger effect = lower value 0.977 | locus YDR001C, strain nth1, stronger effect = lower value 0.97 | locus YDR069C, strain doa4, stronger effect = lower value 0.971 | locus YDR137W, strain rgp1, stronger effect = lower value 0.93 | locus YDR159W, strain sac3, stronger effect = lower value 0.95 | locus YDR195W, strain ref2 0.927 | locus YDR297W, strain sur2, stronger effect = lower value 0.979 | locus YDR334W, strain swr1, stronger effect = lower value 0.976 | locus YDR335W, strain msn5, stronger effect = lower value 0.987 | locus YDR392W, strain spt3, stronger effect = lower value 0.919 | locus YEL003W, strain gim4, stronger effect = lower value 0.984 | locus YEL037C, strain rad23, stronger effect = lower value 0.969 | locus YEL061C, strain CIN8 (second series), stronger effect = lower value 0.971 | locus YER015W, strain faa2, stronger effect = lower value 0.98 | locus YER016W, strain bim1, stronger effect = lower value 0.98 | locus YER111C, strain swi4, stronger effect = lower value 0.972 | locus YER155C, strain BEM2 (second series), stronger effect = lower value 0.972 | locus YFR010W, strain ubp6, stronger effect = lower value 0.964 | locus YGL167C, strain pmr1, stronger effect = lower value 0.967 | locus YGL173C, strain kem1, stronger effect = lower value 0.968 | locus YGL227W, strain vid30, stronger effect = lower value 0.96 | locus YGL240W, strain doc1, stronger effect = lower value 0.981 | locus YGL253W, strain hxk2, stronger effect = lower value 0.986 | locus YHR013C, strain ard1, stronger effect = lower value 0.976 | locus YHR027C, strain rpn1, stronger effect = lower value 0.985 | locus YHR030C, strain SLT2, stronger effect = lower value 0.968 | locus YHR079C, strain IRE1, stronger effect = lower value 0.999 | locus YHR142W, strain chs7, stronger effect = lower value 0.982 | locus YJL092W, strain hpr5, stronger effect = lower value 0.972 | locus YJL095W, strain BCK1 (second series), stronger effect = lower value 0.989 | locus YJL095W, strain BCK1, stronger effect = lower value 0.977 | locus YJL115W, strain asf1, stronger effect = lower value 0.966 | locus YJL129C, strain trk1, stronger effect = lower value 0.974 | locus YJL154C, strain vps35, stronger effect = lower value 0.976 | locus YJL164C, strain tpk1, stronger effect = lower value 0.998 | locus YJL166W, strain qcr8, stronger effect = lower value 0.998 | locus YJL187C, strain SWE1, stronger effect = lower value 0.982 | locus YJR066W, strain TOR1, stronger effect = lower value 0.927 | locus YKL160W, strain elf1, stronger effect = lower value 0.994 | locus YKR026C, strain gcn3, stronger effect = lower value 0.962 | locus YKR091W, strain srl3, stronger effect = lower value 0.981 | locus YLL001W, strain dnm1, stronger effect = lower value 0.976 | locus YLL026W, stronger effect = lower value 0.971 | locus YLL041C, strain sdh2, stronger effect = lower value 0.992 | locus YLR027C, strain aat2, stronger effect = lower value 0.979 | locus YLR113W, strain HOG1, stronger effect = lower value 0.943 | locus YLR221C, strain rsa3, stronger effect = lower value 0.997 | locus YLR258W, strain gsy2, stronger effect = lower value 0.978 | locus YLR262C, strain YPT6 (second series), stronger effect = lower value 0.987 | locus YLR320W, strain mms22, stronger effect = lower value 0.983 | locus YLR342W, strain FKS1, stronger effect = lower value 0.973 | locus YLR357W, strain rsc2, stronger effect = lower value 0.929 | locus YLR370C, strain arc18, stronger effect = lower value 0.956 | locus YLR384C, strain iki3, stronger effect = lower value 0.976 | locus YML120C, strain ndi1, stronger effect = lower value 0.967 | locus YMR058W, strain fet3, stronger effect = lower value 0.981 | locus YMR125W, strain sto1, stronger effect = lower value 0.926 | locus YMR129W, stronger effect = lower value 0.97 | locus YMR205C, strain PFK2, stronger effect = lower value 0.937 | locus YMR231W, strain pep5, stronger effect = lower value 0.967 | locus YNL071W, strain lat1, stronger effect = lower value 0.986 | locus YNL183C, strain NPR1, stronger effect = lower value 0.945 | locus YNL209W, strain ssb2, stronger effect = lower value 0.986 | locus YNL248C, strain rpa49, stronger effect = lower value 0.99 | locus YNL322C, strain KRE1 (second series), stronger effect = lower value 0.982 | locus YNR049C, strain mso1, stronger effect = lower value 0.98 | locus YOR001W, strain rrp6, stronger effect = lower value 0.978 | locus YOR070C, strain gyp1, stronger effect = lower value 0.976 | locus YOR080W, strain dia2, stronger effect = lower value 0.967 | locus YOR083W, strain WHI5, stronger effect = lower value 0.993 | locus YOR106W, strain vam3, stronger effect = lower value 0.983 | locus YOR231W, strain MKK1, stronger effect = lower value 0.973 | locus YOR265W, strain rbl2, stronger effect = lower value 0.982 | locus YOR270C, strain vph1, stronger effect = lower value 0.951 | locus YOR290C, strain snf2, stronger effect = lower value 0.962 | locus YPL051W, strain arl3, stronger effect = lower value 0.994 | locus YPL078C, strain atp4, stronger effect = lower value 0.986 | locus YPL106C, strain sse1, stronger effect = lower value 0.982 | locus YPL240C, strain hsp82, stronger effect = lower value 0.99 | locus YPL256C, strain CLN2, stronger effect = lower value 0.974
